A short description of assay [1]: Drug repurposing screens with cells derived from glioblastoma tumor samples (AID 1345199). Also: nearly all actives have a fitted effect of over 40% in size. Also: potency is read from the fitted curve at half-maximal effect. As to activity, negative = cell killing: % is scaled to controls: 0 for no effect and ±100 for the full control effect. Particulars: GBM patient neurospheres viability, ATP luminescence, 48 h. The essentials: (§1)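 Four patient lines of CD133+ GBM neurospheres were screened at several concentrations; hits were retested in those lines plus three slower-growing GBM lines, using 48-hour treatment and ATP-based viability.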

Another assay deals with astro (control astrocytes). The assay is described as above. The note with it: viability, ATP luminescence, 48 h; series mostly up to 45.9 µM. The essentials: as §1
Assay [2] concerns the target Nuclear receptor subfamily 1 group I member 2 (Rattus norvegicus) (UniProt Q9R1A7). The assay is described as follows: qHTS assay for small molecule activators of the rat pregnane X receptor (rPXR) signaling pathway (AID 651751; call rule not given here; also: 0% is about no effect). The note with it: rPXR reporter cells, luciferase (One-Glo), 24 h.
A short description of assay [3]: qHTS assay for small molecule activators of the human pregnane X receptor (PXR) signaling pathway (AID 720659; call rule not given here; also: 0% is about no effect). The note with it: DPX-2 HepG2 CYP3A4-luciferase, 24 h; series mostly up to 92.3 µM.
Where [4] appears, read: at 20 µM (top of the series), tumour line C.
Setting [5] is: at 21.2 µM (top of the series), tumour line B.
[6] abbreviates: at 21.2 µM (top of the series), tumour line D.
[7] abbreviates: at 21.3 µM (top of the series), tumour line A.
Where [8] appears, read: at 45.9 µM (top of the series), tumour line B.
The mark [9] stands for this setting: at 45.9 µM (top of the series), tumour line D.
Where [10] appears, read: at 46 µM (top of the series), tumour line A.
Setting [11] is: at 46.1 µM (top of the series), tumour line C.

A number with no mark means an inactive call. Inconclusive results are not listed. The source made the active and inactive calls. Unless noted, calls follow the shape of the dose curve; as a rule, active = well fitted inhibition curve with a large enough effect; inconclusive = small, poorly fitted or top-dose-only effect; inactive = flat fitted curve, though single readings scatter.

Nuclear receptor subfamily 1 group I member 2 (Rattus norvegicus), sequence (Q9R1A7 whole entry, looked up): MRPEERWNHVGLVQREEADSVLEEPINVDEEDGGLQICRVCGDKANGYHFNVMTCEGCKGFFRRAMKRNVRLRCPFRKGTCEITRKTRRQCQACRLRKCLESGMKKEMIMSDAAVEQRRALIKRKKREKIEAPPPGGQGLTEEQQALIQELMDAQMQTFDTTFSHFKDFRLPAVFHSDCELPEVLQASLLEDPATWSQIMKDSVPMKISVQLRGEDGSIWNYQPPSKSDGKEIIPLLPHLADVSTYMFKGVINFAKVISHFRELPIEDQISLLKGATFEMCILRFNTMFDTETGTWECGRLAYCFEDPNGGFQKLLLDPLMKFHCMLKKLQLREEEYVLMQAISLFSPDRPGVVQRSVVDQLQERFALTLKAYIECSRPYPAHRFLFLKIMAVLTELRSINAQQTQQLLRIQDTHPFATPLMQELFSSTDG

`NC(=O)c1ccc[n+]([C@@H]2O[C@H](COP(=O)([O-])OP(=O)(O)OC[C@H]3O[C@@H](n4cnc5c(N)ncnc54)[C@H](O)[C@@H]3O)[C@@H](O)[C@H]2O)c1`: the activity, negative = cell killing in assay [1] (setting [4]) is -16.9%; in assay [1] (setting [5]) it was 8.41%; in assay [1] (setting [6]) it was -3.83%; in assay [1] (setting [7]), -22.7%. Moreover, the Potency entry in the assay with astro was “inactive”.
For `CCCC1C(=O)N2C(N(C)C)=Nc3ccc(C)cc3N2C1=O` (centres undefined), the activity, negative = cell killing in assay [1] (setting [4]) was -0.417%; in assay [1] (setting [5]), -20.8%; in assay [1] (setting [6]) it was -11.9%; in assay [1] (setting [7]), -28.1%. For the same compound, the Potency result in the assay with astro is “inactive”.
Take `OCc1ccccc1`: the activity, negative = cell killing in assay [1] (setting [8]) is -6.55%; in assay [1] (setting [9]) it was 18%; in assay [1] (setting [10]) it was -25.4%; in assay [1] (setting [11]) it was 15.3%. In the assay on astro, the Potency entry was “inactive”. The max response in assay [2] was 22.6%. Moreover, the compound was classed as inactive in assay [3].
Turning to `O=C1[O][Bi][O]c2ccccc21`, the activity, negative = cell killing was -16% in assay [1] (setting [8]), -27.4% in assay [1] (setting [9]), -26.1% in assay [1] (setting [10]) and -6.82% in assay [1] (setting [11]). For the same compound, the Potency entry with astro was “inactive”.
In the same order, the values of `C[C@@H]1O[C@@H]1P(=O)(O)O` are -9.49%, -16.5%, -24.5%, -7.45% and “inactive”.
As to `CN(CCO)CC(O)Cn1cnc2c1c(=O)n(C)c(=O)n2C` (centres undefined) (tested in a mixture with another compound), the activity, negative = cell killing in assay [1] (setting [8]) was -0.373%; in assay [1] (setting [9]), -10.7%; in assay [1] (setting [10]), -23.5%; in assay [1] (setting [11]) it was -30%. Moreover, in the assay on astro, the Potency entry is “inactive”. In addition, the max response in assay [2] is -1.56%. The result in assay [3] was inactive.
As for `CCCCC(CC)COS(=O)(=O)O` (centres undefined), the activity, negative = cell killing was -6.03% in assay [1] (setting [8]), -2.06% in assay [1] (setting [9]), -18.8% in assay [1] (setting [10]) and -4.44% in assay [1] (setting [11]). For the same compound, the Potency result in the assay on astro was “inactive”. Moreover, in assay [2], the max response is 0.915%. The call in assay [3] was inactive.
Take `NCCN`: the activity, negative = cell killing was -1.66% in assay [1] (setting [8]), -17.5% in assay [1] (setting [9]), -28.2% in assay [1] (setting [10]) and 1.75% in assay [1] (setting [11]). For the same compound, the Potency entry in the assay on astro was “inactive”. The max response in assay [2] is 4.88%. Also, in assay [3], the compound was called inactive.
Regarding `CC(C)CCCCCCc1ccc(O)cc1`, the activity, negative = cell killing in assay [1] (setting [8]) is -21.6%; in assay [1] (setting [9]) it was -27.3%; in assay [1] (setting [11]) it was -24.2%. In addition, in assay [1] (tumour line A), the Potency was 22.4 µM (active). Further, in the assay with astro, the Potency entry is “inactive”. In addition, the max response in assay [2] is -1.23%.
For `CC(C)O`, the activity, negative = cell killing in assay [1] (setting [8]) is -6.9%; in assay [1] (setting [9]), -24.5%; in assay [1] (setting [10]), -15.4%; in assay [1] (setting [11]) it was -14.2%. Further, in the assay with astro, the Potency result was “inactive”. Moreover, the max response in assay [2] is -7.02%. For the same compound, the compound was called inactive in assay [3].
`Cc1ccc(S(=O)(=O)O)cc1C`: the activity, negative = cell killing in assay [1] (setting [8]) is -6.15%; in assay [1] (setting [9]) it was 0.633%; in assay [1] (setting [10]), -2.37%; in assay [1] (setting [11]), -2.17%. In addition, the Potency result with astro is “inactive”. For the same compound, the max response in assay [2] was 0.795%. In addition, the outcome in assay [3] was inactive.
Turning to `Nc1nccs1`, the activity, negative = cell killing was -17.5% in assay [1] (setting [8]), -10.5% in assay [1] (setting [9]), -20.4% in assay [1] (setting [10]) and -24.6% in assay [1] (setting [11]). For the same compound, the Potency result in the assay on astro was “inactive”. Besides, the max response in assay [2] was -2.21%. Further, in assay [3], the result was inactive.
`CC(C)CCC[C@@H](C)[C@H]1CC[C@H]2[C@@H]3CC[C@@H]4C[C@H](O)CC[C@]4(C)[C@H]3CC[C@]12C`: the activity, negative = cell killing is -2.13% in assay [1] (setting [8]), -20.8% in assay [1] (setting [9]) and -6.49% in assay [1] (setting [11]). Also, the Potency entry in the assay on astro is “inactive”.
`CC(O)[C@H]1CC[C@H]2[C@@H]3CC[C@@H]4C[C@@H](O)CC[C@]4(C)[C@H]3CC[C@]12C` (some centres undefined): the figures for the activity, negative = cell killing in assay [1] (setting [8]), in assay [1] (setting [9]) and in assay [1] (setting [11]) were -13.1%, -23.2% and 18.8%, respectively. For the same compound, in the assay on astro, the Potency entry was “inactive”.
As to `CO/N=C(\C(=O)N[C@@H]1C(=O)N2C(C(=O)O)=C(CSC(=O)c3ccco3)CS[C@H]12)c1csc(N)n1`, the activity, negative = cell killing in assay [1] (setting [8]) was -9.93%; in assay [1] (setting [9]), -3.95%; in assay [1] (setting [11]), -21.7%. For the same compound, in the assay with astro, the Potency entry was “inactive”.
On to `CCSc1ccc2c(c1)N(CCCN1CCN(C)CC1)c1ccccc1S2`, for which the activity, negative = cell killing in assay [1] (setting [4]) is -10.8%; in assay [1] (setting [5]), -0.856%. Moreover, the Potency in assay [1] (tumour line A) is 6.31 µM (active). In addition, the Potency entry in the assay with astro was “inactive”.
Turning to `Cc1ncc(C[n+]2csc(CCOP(=O)(O)OP(=O)(O)O)c2C)c(N)n1`, the activity, negative = cell killing was -10% in assay [1] (setting [8]), -6.5% in assay [1] (setting [9]) and 18.5% in assay [1] (setting [11]). For the same compound, the Potency entry with astro is “inactive”.
Taken in the same sequence, the figures for `CO[C@H]1O[C@@H]2O[C@@]3(C)CC[C@H]4[C@H](C)CC[C@@H]([C@H]1C)[C@@]24OO3` were -14.7%, 1.49%, -10.2% and “inactive”.
For `CC(=O)[C@H]1CC[C@H]2[C@@H]3C=CC4=CC(=O)CC[C@@]4(C)[C@H]3CC[C@]12C`, the activity, negative = cell killing in assay [1] (setting [4]) is -18.4%; in assay [1] (setting [5]) it was -29%. Also, the Potency in assay [1] (tumour line A) is 3.55 µM (active). Besides, the Potency entry in the assay with astro was “inactive”.
As to `C=CC1=C(C(=O)O)N2C(=O)[C@@H](NC(=O)/C(=N/OCC(=O)O)c3csc(N)n3)[C@H]2SC1` (stereo in doubt), the figures for the activity, negative = cell killing in assay [1] (setting [4]), in assay [1] (setting [5]) and in assay [1] (setting [6]) were 2.81%, -6.13% and -19.8%, respectively. Further, the Potency entry in the assay on astro is “inactive”.
`CCCCCCCCCCCCCCCCCCOCC(COP(=O)([O-])OCC[N+](C)(C)C)OC` (centres undefined): the results for the activity, negative = cell killing in assay [1] (setting [9]) and in assay [1] (setting [11]) were -24.7% and -1.43%, respectively. In addition, the Potency in assay [1] (tumour line A) is 35.5 µM (active). In the assay on astro, the Potency entry was “inactive”.
`CN[C@@H]1[C@@H](O)[C@@H](O[C@@H]2[C@@H](O)[C@H](OC3OC(CN)=CCC3N)[C@@H](N)C[C@H]2N)OC[C@]1(C)O` (some centres undefined): the activity, negative = cell killing in assay [1] (setting [4]) is 5.74%; in assay [1] (setting [5]), -6.65%; in assay [1] (setting [7]) it was -25.4%. In the assay on astro, the Potency entry is “inactive”.
Take `CC1CCCC(C)N1NC(=O)c1ccc(Cl)c(S(N)(=O)=O)c1` (centres undefined): the activity, negative = cell killing was -19.6% in assay [1] (setting [4]), -10.8% in assay [1] (setting [5]) and -17.6% in assay [1] (setting [6]). In addition, in the assay with astro, the Potency entry was “inactive”.

The values are drawn from PubChem BioAssay (NCATS).
